Many of the other results were omitted from the sample, so hits are more common in it than they were.
DT40 TDP1 CPT – DT40-hTDP1 cell growth loss with CPT; 420,000 compounds, 12% hits; chicken DT40 Tdp1-/-;hTDP1 cells + 20 nM CPT, ATP luminescence, 48 h; Potency, µM (highest dose often 46.2 µM), usual class: inhibitors; also: nearly all actives have a fitted effect of over 55% in size
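Chicken DT40 Tdp1-/- cells stably complemented with human TDP1 were seeded at 400 cells/well in medium containing 20 nM camptothecin, exposed to pin-transferred compounds, and grown at 37 °C for at least 48 hr. Viability was read as ATP luminescence.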
IL1B secr inh – inflammasome signaling inhibition, IL-1 beta readout; 360,000 compounds, 4.7% hits; activity change, % at 57.5 µM; THP-1 LPS/ATP IL-1B secretion, AlphaLISA, 16 h; stronger effect = lower value; AID 743279; in the data active = activity change below about -50%; inconclusive = mostly about -30% to -49%
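THP-1 cells pretreated 1 hr with compounds (up to 57.5 uM final), then stimulated with LPS (250 ng/mL final) plus ATP (1.25 mM final); secreted IL-1B measured by AlphaLISA after 16 hr, decreased signal indicating inhibition.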
HT1080-NT tox – kills 2HG-producing HT-1080-NT fibrosarcoma cells | AID 686970 | Potency, µM (titrated, usually from 46.1 µM), most hits filed as cytotoxic | 360,000 compounds, 1.6% hits | HT-1080-NT fibrosarcoma viability, CellTiter-Glo ATP luminescence, 48 h;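 also: NT is the 2HG producing partner of a matched IDH1 knockdown line; nearly all actives have a fitted effect of over 55% in size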
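HT-1080-NT; 750 cells/well; 5% FBS RPMI; 48 h compound, 37 degrees C; CellTiter-Glo luminescence; curve fitting and curve-class assignment.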
HT1080 IDH1KD tx – toxicity to HT-1080 IDH1 knockdown cells (counter line). Potency, µM (doses to about 46.1 µM), hits mostly cytotoxic. HT-1080 IDH1 knockdown viability, ATP luminescence, 48 h. 360,000 compounds, 2% hits
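CellTiter-Glo luminescence after 48 h compound exposure at 37 degrees C of IDH1-knockdown HT-1080 cells in 5% FBS RPMI. %Activity scaled between DMSO wells and cell-free media wells, with curves fitted and assigned curve classes.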
ALOX12 inh – blocks human arachidonate 12S-lipoxygenase; 580,000 compounds, 1.1% hits; P18054; purified 12hLO, xylenol orange hydroperoxide absorbance; Potency, µM (series often up to 108 µM), hits mostly inhibitors; AID 1671190
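Hydroperoxide product was detected by ferrous iron/xylenol orange as the 573 to 405 nm absorbance ratio. Arachidonic acid at 40 uM (final) was turned over for 30 min at room temperature by 150 nM human 12hLO, pH 7.0 Hepes buffer, after 15 min compound preincubation.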
DT40 TDP1 no CPT – qHTS for Inhibitors of human tyrosyl-DNA phosphodiesterase 1 (TDP1): qHTS in cells in absence of CPT | DT40 Tdp1-/- hTDP1 cells, no CPT, ATP luminescence, 48 h | Potency, µM (doses to about 46.2 µM), actives largely listed as inhibitors | 420,000 compounds, 15% hits; also: nearly all actives have a fitted effect of over 55% in size
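Compound effects on proliferation are scored in DT40 Tdp1-/-;hTDP1 cells in the absence of CPT. ATP levels (CellTiter-Glo luminescence) are recorded after a ≥48 hr, 37 °C incubation.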
Numbers stand for hits. Unless noted, calls follow the shape of the dose curve; as a rule, active = well fitted curve in the direction sought with a large enough effect; inconclusive = small, poorly fitted or top-dose-only effect, or another doubt; inactive = no such curve, though single readings can be large; an effect the other way counts as inactive or inconclusive.

Screening Cc1cc(-c2ncc(CC(=O)Nc3ccc(-c4cnccn4)cn3)cc2C)ccn1 returned ALOX12 inh inactive.
Cc1c(C(=O)Nc2ccc(F)cc2)oc2ccc(S(=O)(=O)N3CC(C)CC(C)C3)cc12 (stereo not given) was read as DT40 TDP1 CPT 18µM, IL1B secr inh inactive, HT1080-NT tox inactive, HT1080 IDH1KD tx inactive, ALOX12 inh inactive and DT40 TDP1 no CPT 15µM.
For COc1ccc(Cl)cc1NC(=O)c1cc(-c2ccccc2O)n[nH]1 the results were DT40 TDP1 CPT inconclusive, IL1B secr inh inactive, HT1080-NT tox inactive, HT1080 IDH1KD tx inactive, ALOX12 inh inactive and DT40 TDP1 no CPT 15µM.
Cc1nn(Cc2ccc([N+](=O)[O-])cc2)c(=O)n1-c1ccccc1 was read as DT40 TDP1 CPT inactive, IL1B secr inh inactive, HT1080-NT tox inactive, HT1080 IDH1KD tx inactive, ALOX12 inh inactive and DT40 TDP1 no CPT inactive.
`CCc1ccc(OCC(=O)Nc2ccc3[nH]ncc3c2)cc1` gave DT40 TDP1 CPT inconclusive, IL1B secr inh inactive, HT1080-NT tox inactive, HT1080 IDH1KD tx inactive, ALOX12 inh inconclusive and DT40 TDP1 no CPT inactive.
Cc1csc(NC(=O)c2sc3nc(-c4cccs4)ccc3c2N)n1 was read as DT40 TDP1 CPT inconclusive, IL1B secr inh -72, HT1080-NT tox inactive, HT1080 IDH1KD tx inconclusive and DT40 TDP1 no CPT 25µM.
Screening COc1ccc(C(=O)Nc2nnc(C3=COCCO3)o2)cc1 returned DT40 TDP1 CPT inactive, IL1B secr inh inactive, HT1080-NT tox inactive, HT1080 IDH1KD tx inactive, ALOX12 inh inactive and DT40 TDP1 no CPT inactive.
Screening CCOC(=O)c1cc(S(=O)(=O)N2CCc3ccccc32)cn1C returned DT40 TDP1 CPT inconclusive, IL1B secr inh inactive, HT1080-NT tox inactive, HT1080 IDH1KD tx inactive, ALOX12 inh inactive and DT40 TDP1 no CPT 2.31µM.
Screening O=C1NC(=NC2CCCC2)C2(CCCN(Cc3cccnc3)C2)N1c1cc(F)cc(F)c1 (stereo not given) returned ALOX12 inh inactive.
For CN(C)CCCN(C(=O)c1ccc(S(=O)(=O)N2CCCCC2)cc1)c1nc2cc3c(cc2s1)OCO3 the results were DT40 TDP1 CPT 23.1µM, IL1B secr inh -63.4, HT1080-NT tox inactive, HT1080 IDH1KD tx inactive, ALOX12 inh inactive and DT40 TDP1 no CPT inconclusive.
CC(C)c1ccc(N(CCc2ccccn2)C(=O)C(C)(C)C)cc1 was read as DT40 TDP1 CPT 16µM, IL1B secr inh inactive, HT1080-NT tox inactive, HT1080 IDH1KD tx inactive, ALOX12 inh inconclusive and DT40 TDP1 no CPT 15µM.
`CCC(C)C(=O)Nc1nc(C)c(-c2csc(Nc3cc(OC)ccc3OC)n2)s1` (stereo not given) gave DT40 TDP1 CPT 16µM, IL1B secr inh inactive, HT1080-NT tox inactive, HT1080 IDH1KD tx inactive, ALOX12 inh inconclusive and DT40 TDP1 no CPT 15µM.
Screening CCOc1ccc(/C=C/C(=O)Nc2sc3c(c2C(=O)OC)C(C(=O)OC)CC3)cc1 (stereo not given) returned DT40 TDP1 CPT 9.2µM, ALOX12 inh inactive and DT40 TDP1 no CPT 9.2µM.
O=c1c(-c2ccccc2)coc2cc(OCCN3CCN(c4ccccc4)CC3)ccc12 was read as ALOX12 inh inactive.
For Cc1ccc(C(=O)N(C)CC(=O)Nc2cccc(F)c2)cc1S(=O)(=O)N1CCCCC1 the results were DT40 TDP1 CPT inconclusive, IL1B secr inh inactive, HT1080-NT tox inactive, HT1080 IDH1KD tx inactive, ALOX12 inh inactive and DT40 TDP1 no CPT inconclusive.
Screening CC1CCN(Cc2c(O)ccc3c(=O)c(Oc4ccccc4Cl)c(C(F)(F)F)oc23)CC1 returned DT40 TDP1 CPT inconclusive, ALOX12 inh inactive and DT40 TDP1 no CPT 21µM.
CCCC(=O)Nc1c(S(=O)(=O)c2ccccc2)c(C)c(C)n1Cc1ccccc1 was read as ALOX12 inh inactive.
`COC(=O)c1ccccc1OC` gave ALOX12 inh inactive.
`O=C(O)c1cc(O)c2c(c1)[C@@H]([C@H]1c3cc(C(=O)O)cc(O)c3C(=O)c3c(O[C@@H]4O[C@H](CO)[C@@H](O)[C@H](O)[C@H]4O)cccc31)c1cccc(OC3O[C@H](CO)[C@@H](O)[C@H](O)[C@H]3O)c1C2=O` (stereo not given in full) gave DT40 TDP1 CPT inconclusive, IL1B secr inh inactive, HT1080-NT tox inactive, HT1080 IDH1KD tx inactive, ALOX12 inh 50µM and DT40 TDP1 no CPT inconclusive.

Screens (PubChem BioAssay)
